By AC50 is commonly meant the concentration giving half of the maximal activity seen.

Results filed as inconclusive are left out. Active and inactive are the calls of the source. Rule for the calls, unless noted: active = hit-call score of the fitted dose curve at least 0.9, where 1 is the maximum; inactive = score below 0.9.

The nature of assay [1]: ATG_PXRE_CIS: Attagene CIS-FACTORIAL HepG2 Assay for human Pregnane X Receptor Element (PXRE) (AID 2282957). The following applies: HepG2 Attagene CIS-FACTORIAL PXRE reporter, mRNA; actives raise or lower the signal. Summed up:
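Using HepG2 transfected with multiple reporter transcription units, endogenous factor-driven transcription was scored as reporter mRNA after 24 h exposure.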

Assay [2] can be described thus: ATG_PPRE_CIS: Attagene CIS-FACTORIAL HepG2 Assay for human Peroxisome Proliferator-activated Response Element (PPRE) (AID 2282958). The note with it: HepG2 PPRE cis-element reporter, Attagene transcription factor profiling; actives raise or lower the signal. The method in brief:
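In this cell-based multiplex, a PPRE cis element drives a reporter sequence in transiently transfected HepG2 cells. Following 24 h treatment, labeled cDNA amplicons are sized and quantified by capillary electrophoresis, with DMSO defining baseline.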

Assay [3] in a line: ATG_RORE_CIS: Attagene CIS-FACTORIAL HepG2 Assay for human RAR-related Orphan Receptor Element (RORE) (AID 2282959). The note with it: HepG2 Attagene cis-factorial RORE reporter, mRNA; actives raise or lower the signal. The method in brief: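 Endogenous factor activity at a cis response element is read as reporter transcript levels in HepG2 cells, 24 h post-dose. Transcripts are quantified by RT-PCR with capillary electrophoresis, and data fitted in both directions against DMSO.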

A short description of assay [4]: ATG_Sox_CIS: Attagene CIS-FACTORIAL HepG2 Assay for human SRY-box transcription factor (SOX) (AID 2282960). The following applies: HepG2 Attagene cis-factorial SOX reporter, mRNA; actives raise or lower the signal. The method in brief: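 Measures mRNA induction of a SOX1-associated reporter in HepG2 after 24 h dosing. Fluorescently labelled RT-PCR fragments are separated by capillary electrophoresis, and gain or loss relative to DMSO control is fitted.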

Assay [5] addresses Transcription factor Sp1 (Homo sapiens) (UniProt P08047). Briefly: ATG_Sp1_CIS: Attagene CIS-FACTORIAL HepG2 Assay for human Specificity Protein 1 (Sp1) (AID 2282961). The following applies: HepG2 Sp1 cis-reporter transcription, actives raise or lower the signal. Summed up: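 Cells: HepG2, transiently transfected with cis-regulated multiplexed reporters. Exposure: 24 h. Detection: reporter transcripts amplified, fluorescently labeled, restriction-digested and sized by capillary electrophoresis. Analysis: bidirectional fit relative to DMSO.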

Assay [6] is described as follows: ATG_SREBP_CIS: Attagene CIS-FACTORIAL HepG2 Assay for human Sterol Regulatory Element Binding (SREBP) (AID 2282962). The following applies: HepG2 Attagene cis-factorial SREBP reporter, mRNA; actives raise or lower the signal. The method in brief:
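Endogenous factor activity is measured in HepG2 through multiplexed reporter units under cis-element control. Following a 24 h incubation, reporter transcripts are reverse-transcribed, PCR-amplified and sized by capillary electrophoresis; activity is fitted in both directions relative to DMSO.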

Assay [7] is described as follows: ATG_TA_CIS: Attagene CIS-FACTORIAL HepG2 Assay for human TA Basal Promoter (AID 2282964). The following applies: HepG2 Attagene CIS-factorial TA basal promoter reporter; actives raise or lower the signal. Summed up:
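Cis-factorial format in HepG2: reporters report endogenous factors, not chimeric Gal4 fusions. After 24 h treatment, reporter transcripts were measured by RT-PCR-capillary electrophoresis fluorescence, analysed bidirectionally versus DMSO.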

Assay [8] can be described thus: ATG_TCF_b_cat_CIS: Attagene CIS-FACTORIAL HepG2 Assay for human T-Cell-Factor with beta-catenin (TCF/b-cat) (AID 2282965). The note with it: HepG2 TCF/beta-catenin cis-reporter transcription, actives raise or lower the signal. Summed up: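 Endogenous transcription factor activity is captured through cis-promoter reporter constructs transiently introduced into human HepG2 liver cells. Induced reporter mRNA is measured after 24 h and fitted bidirectionally relative to DMSO.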

Assay [9] can be described thus: ATG_TAL_CIS: Attagene CIS-FACTORIAL HepG2 Assay for human TAL Basal Promoter (AID 2282966).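 Note: background control endpoint measuring basal TAL promoter reporter mRNA not a specific factor.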 The following applies: HepG2 Attagene cis-factorial TAL promoter reporter; actives raise or lower the signal. Summed up: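 After 24 hours of chemical exposure, transfected HepG2 cells yielded RNA that was converted to 6-FAM-labelled, HpaI-digested reporter fragments for capillary electrophoresis. Values derive from bidirectional fitting against DMSO controls.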

The nature of assay [10]: ATG_TGFb_CIS: Attagene CIS-FACTORIAL HepG2 Assay for human Transforming Growth Factor (TGF) (AID 2282967). The following applies: HepG2 Attagene CIS TGFb reporter, mRNA transcription; actives raise or lower the signal. The method in brief:
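Multiplexed cis-reporter HepG2 system, 24 h treatment; mRNA induction read by fluorescence after RT-PCR and CE; DMSO negative control, bidirectional curve fitting.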

The nature of assay [11]: ATG_VDRE_CIS: Attagene CIS-FACTORIAL HepG2 Assay for human Vitamin D Receptor Element (VDRE) (AID 2282968). The note with it: HepG2 VDRE cis-reporter transcription, actives raise or lower the signal. Summed up: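 Readout is VDRE-driven reporter mRNA reflecting endogenous factor activity in human HepG2 cells, sampled 24 h post-dose. Quantification used labelled RT-PCR products separated by capillary electrophoresis; bidirectional analysis relative to DMSO.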

The target of assay [12] is Steroid hormone receptor ERR1 (Homo sapiens) (UniProt P11474). Briefly: ATG_ERRa_TRANS: Attagene TRANS-FACTORIAL HepG2 Assay for human Estrogen-Related Receptor alpha (ERRa) (AID 2282971; active = hit-call score of the fitted dose curve at least 0.9, where 1 is the maximum). The note with it: HepG2 Attagene TRANS reporter, ERRa transactivation. The method in brief: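 Reporter transcript induction was quantified by RT-PCR and capillary electrophoresis of FAM-labelled, HpaI-cut products after 24 h treatment of HepG2 cells carrying transiently transfected GAL4-UAS reporter units and an exogenous ERRa-Gal4 fusion; activity scored as increase over DMSO.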

For assay [13], the target named is X-box-binding protein 1 (Homo sapiens) (UniProt P17861). Briefly: ATG_Xbp1_CIS: Attagene CIS-FACTORIAL HepG2 Assay for human X-box Binding Protein 1 (XBP1) (AID 2282972). The note with it: HepG2 XBP1 cis-element reporter, Attagene multiplex; actives raise or lower the signal. Summed up: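 Multiplexed cis-reporter readout in transfected HepG2 liver cells. Exposure lasted 24 hours. Activity in either direction was fitted against DMSO as negative control and baseline.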

A short description of assay [14]: ATG_M_19_TRANS: Attagene TRANS-FACTORIAL HepG2 Assay for M19 Transcription Factor (Internal Marker) (AID 2282974; active = hit-call score of the fitted dose curve at least 0.9, where 1 is the maximum). The following applies: HepG2 Attagene TRANS-FACTORIAL M19 internal marker reporter. Summed up: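 Reporter mRNA induction was measured in transfected HepG2 cells 24 h after dosing. Endpoint fitted upward relative to DMSO and serves as a background control within the multiplexed TRANS panel.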

Assay [15] is described as follows: ATG_GAL4_TRANS: Attagene TRANS-FACTORIAL HepG2 Assay for GAL4 (Internal Marker) (AID 2282976; active = hit-call score of the fitted dose curve at least 0.9, where 1 is the maximum). The following applies: HepG2 Attagene TRANS GAL4 internal marker reporter. The method in brief: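 First, HepG2 cells were transfected with reporter units under GAL4-UAS control. Next, they were treated with chemical for 24 h. Finally, RNA was reverse-transcribed, PCR-amplified, FAM-labelled and resolved by capillary electrophoresis, with induction scored against DMSO.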

The target in assay [16] is Signal transducer and activator of transcription 3 (Homo sapiens) (UniProt P40763). Briefly: ATG_STAT3_CIS: Attagene CIS-FACTORIAL HepG2 Assay for human Signal Transducer and Activator of Transcription 3 (STAT3) (AID 2282963). The following applies: HepG2, Attagene cis-factorial STAT3 reporter transcription; actives raise or lower the signal. The method in brief: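 Readout is reporter transcript quantified by RT-PCR and capillary electrophoresis, with 6-FAM primer extension and HpaI digestion. Total RNA is taken 24 h after dosing transiently transfected HepG2 carrying cis-regulated reporter units. Bidirectional fit against DMSO.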

For assay [17], the target named is Nuclear receptor subfamily 1 group I member 3 (Homo sapiens) (UniProt Q14994). In words: ATG_CAR_TRANS: Attagene TRANS-FACTORIAL HepG2 Assay for human Constitutive Androstane Receptor (CAR) (AID 2282969; active = hit-call score of the fitted dose curve at least 0.9, where 1 is the maximum;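 note: activators raise reporter mRNA above DMSO so AC50 marks induction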). The note with it: HepG2 Attagene TRANS-FACTORIAL CAR reporter. The method in brief:
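Signal is reporter mRNA induction relative to DMSO, measured 24 h after dosing by RT-PCR with fluorescent primer extension and capillary electrophoresis. Human HepG2 liver cells carried transiently transfected chimeric NR-Gal4/GAL4-UAS reporter constructs.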

In assay [18] the target is Estrogen receptor (Homo sapiens) (UniProt P03372). In words: ATG_ERa_TRANS: Attagene TRANS-FACTORIAL HepG2 Assay for human Estrogen Receptor alpha (ERa) (AID 2282970; active = hit-call score of the fitted dose curve at least 0.9, where 1 is the maximum). The note with it: HepG2 Attagene TRANS ERa GAL4 reporter, mRNA. The method in brief: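 Liver-derived HepG2 cells expressing chimeric nuclear receptor-Gal4 proteins from transient transfection were exposed for 24 hours. Gain of reporter mRNA signal versus DMSO, read by capillary electrophoresis of FAM-labelled PCR products, was recorded.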

Assay [19] has as its target Estrogen-related receptor gamma (Homo sapiens) (UniProt P62508). In words: ATG_ERRg_TRANS: Attagene TRANS-FACTORIAL HepG2 Assay for human Estrogen-Related Receptor gamma (ERRg) (AID 2282977; active = hit-call score of the fitted dose curve at least 0.9, where 1 is the maximum;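 note: hits increase reporter signal over DMSO so potencies reflect activators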). The following applies: HepG2 Attagene TRANS reporter, ERRg transactivation. The method in brief: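 Induction of reporter transcripts through a chimeric NR-Gal4 protein is quantified in transfected human HepG2 liver cells after 24 h chemical exposure, using RT-PCR with capillary electrophoresis detection and DMSO as baseline.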

The target in assay [20] is Glucocorticoid receptor (Homo sapiens) (UniProt P04150). Briefly: ATG_GR_TRANS: Attagene TRANS-FACTORIAL HepG2 Assay for human Glucocorticoid Receptor (GR) (AID 2282978; active = hit-call score of the fitted dose curve at least 0.9, where 1 is the maximum;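 note: activators score as hits since higher reporter transcript over DMSO is fitted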). The following applies: HepG2 Attagene TRANS GR reporter, mRNA transcription. Summed up:
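Reporter transcript levels, detected by fluorescence after RT-PCR and capillary electrophoresis, served as the endpoint. HepG2 cells bearing transfected GAL4-UAS reporters responsive to NR-GAL4 chimeras were incubated with compound 24 h; DMSO defined baseline.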

Sequence of Nuclear receptor subfamily 1 group I member 3 (Homo sapiens) (Q14994 whole entry, looked up, the tested form may be a part): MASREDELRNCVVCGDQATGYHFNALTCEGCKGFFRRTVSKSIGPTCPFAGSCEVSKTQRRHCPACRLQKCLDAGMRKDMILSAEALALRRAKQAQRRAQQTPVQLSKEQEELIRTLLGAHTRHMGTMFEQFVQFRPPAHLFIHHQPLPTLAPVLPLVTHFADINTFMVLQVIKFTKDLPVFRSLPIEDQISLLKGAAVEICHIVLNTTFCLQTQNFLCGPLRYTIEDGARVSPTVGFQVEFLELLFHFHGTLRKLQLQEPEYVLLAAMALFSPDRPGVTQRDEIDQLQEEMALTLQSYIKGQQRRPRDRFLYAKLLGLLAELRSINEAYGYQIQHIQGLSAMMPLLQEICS
Sequence of Steroid hormone receptor ERR1 (Homo sapiens) (P11474 whole entry, looked up, the tested form may be a part): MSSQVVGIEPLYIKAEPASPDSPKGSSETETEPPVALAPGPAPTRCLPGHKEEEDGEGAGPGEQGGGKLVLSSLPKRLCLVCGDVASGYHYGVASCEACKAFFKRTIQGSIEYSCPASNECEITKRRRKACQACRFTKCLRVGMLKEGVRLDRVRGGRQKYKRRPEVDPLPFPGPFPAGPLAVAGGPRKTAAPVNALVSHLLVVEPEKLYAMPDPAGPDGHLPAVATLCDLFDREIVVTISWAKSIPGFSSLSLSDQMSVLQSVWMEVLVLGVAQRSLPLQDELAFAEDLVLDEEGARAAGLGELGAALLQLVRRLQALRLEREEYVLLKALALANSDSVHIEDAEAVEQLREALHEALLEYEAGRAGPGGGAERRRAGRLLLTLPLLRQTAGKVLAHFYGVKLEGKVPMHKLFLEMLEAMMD
Sequence of Estrogen receptor (Homo sapiens) (P03372 whole entry, looked up, the tested form may be a part): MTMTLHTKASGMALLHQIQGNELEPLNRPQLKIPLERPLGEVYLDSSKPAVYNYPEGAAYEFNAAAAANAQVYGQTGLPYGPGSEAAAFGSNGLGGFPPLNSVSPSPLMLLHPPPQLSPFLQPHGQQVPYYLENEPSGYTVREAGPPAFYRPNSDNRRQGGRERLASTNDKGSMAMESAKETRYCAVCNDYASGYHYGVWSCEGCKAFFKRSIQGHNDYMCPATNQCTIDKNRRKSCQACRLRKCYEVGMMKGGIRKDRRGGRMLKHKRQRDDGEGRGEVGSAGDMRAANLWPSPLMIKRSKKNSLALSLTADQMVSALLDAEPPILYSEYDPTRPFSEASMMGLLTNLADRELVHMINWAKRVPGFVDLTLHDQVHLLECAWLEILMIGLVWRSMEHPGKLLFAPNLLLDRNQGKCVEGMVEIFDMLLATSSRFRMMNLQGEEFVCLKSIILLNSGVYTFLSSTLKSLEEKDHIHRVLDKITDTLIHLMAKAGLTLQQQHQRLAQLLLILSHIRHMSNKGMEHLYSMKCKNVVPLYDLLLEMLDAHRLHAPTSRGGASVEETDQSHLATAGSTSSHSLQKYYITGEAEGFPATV
Sequence of Signal transducer and activator of transcription 3 (Homo sapiens) (P40763 whole entry, looked up): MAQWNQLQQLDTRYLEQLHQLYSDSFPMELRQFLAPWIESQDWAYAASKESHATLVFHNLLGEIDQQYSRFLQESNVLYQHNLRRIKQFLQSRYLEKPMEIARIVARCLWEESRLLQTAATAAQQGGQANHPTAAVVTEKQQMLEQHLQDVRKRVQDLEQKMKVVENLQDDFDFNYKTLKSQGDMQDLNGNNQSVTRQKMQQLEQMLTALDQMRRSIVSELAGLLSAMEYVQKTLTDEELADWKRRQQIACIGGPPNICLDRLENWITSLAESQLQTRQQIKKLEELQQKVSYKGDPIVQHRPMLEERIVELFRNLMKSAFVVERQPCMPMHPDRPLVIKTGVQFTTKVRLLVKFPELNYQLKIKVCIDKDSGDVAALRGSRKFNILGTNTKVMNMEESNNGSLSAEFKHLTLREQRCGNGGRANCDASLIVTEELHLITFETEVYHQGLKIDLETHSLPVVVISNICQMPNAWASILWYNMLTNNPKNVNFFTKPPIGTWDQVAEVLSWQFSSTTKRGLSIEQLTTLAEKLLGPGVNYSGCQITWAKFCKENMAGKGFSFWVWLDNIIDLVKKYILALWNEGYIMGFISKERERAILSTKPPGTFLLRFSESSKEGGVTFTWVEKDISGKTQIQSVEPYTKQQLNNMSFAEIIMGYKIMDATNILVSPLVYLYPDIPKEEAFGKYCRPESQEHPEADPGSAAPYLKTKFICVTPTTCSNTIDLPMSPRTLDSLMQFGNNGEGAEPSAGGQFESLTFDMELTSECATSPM
Sequence of X-box-binding protein 1 (Homo sapiens) (P17861 whole entry, looked up): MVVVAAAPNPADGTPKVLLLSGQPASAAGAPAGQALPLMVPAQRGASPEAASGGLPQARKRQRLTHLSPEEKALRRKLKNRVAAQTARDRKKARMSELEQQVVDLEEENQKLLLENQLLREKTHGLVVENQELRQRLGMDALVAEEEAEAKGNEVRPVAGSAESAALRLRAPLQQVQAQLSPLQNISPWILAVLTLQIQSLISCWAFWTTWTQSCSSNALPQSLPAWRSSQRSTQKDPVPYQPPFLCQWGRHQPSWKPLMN
Sequence of Transcription factor Sp1 (Homo sapiens) (P08047 whole entry, looked up): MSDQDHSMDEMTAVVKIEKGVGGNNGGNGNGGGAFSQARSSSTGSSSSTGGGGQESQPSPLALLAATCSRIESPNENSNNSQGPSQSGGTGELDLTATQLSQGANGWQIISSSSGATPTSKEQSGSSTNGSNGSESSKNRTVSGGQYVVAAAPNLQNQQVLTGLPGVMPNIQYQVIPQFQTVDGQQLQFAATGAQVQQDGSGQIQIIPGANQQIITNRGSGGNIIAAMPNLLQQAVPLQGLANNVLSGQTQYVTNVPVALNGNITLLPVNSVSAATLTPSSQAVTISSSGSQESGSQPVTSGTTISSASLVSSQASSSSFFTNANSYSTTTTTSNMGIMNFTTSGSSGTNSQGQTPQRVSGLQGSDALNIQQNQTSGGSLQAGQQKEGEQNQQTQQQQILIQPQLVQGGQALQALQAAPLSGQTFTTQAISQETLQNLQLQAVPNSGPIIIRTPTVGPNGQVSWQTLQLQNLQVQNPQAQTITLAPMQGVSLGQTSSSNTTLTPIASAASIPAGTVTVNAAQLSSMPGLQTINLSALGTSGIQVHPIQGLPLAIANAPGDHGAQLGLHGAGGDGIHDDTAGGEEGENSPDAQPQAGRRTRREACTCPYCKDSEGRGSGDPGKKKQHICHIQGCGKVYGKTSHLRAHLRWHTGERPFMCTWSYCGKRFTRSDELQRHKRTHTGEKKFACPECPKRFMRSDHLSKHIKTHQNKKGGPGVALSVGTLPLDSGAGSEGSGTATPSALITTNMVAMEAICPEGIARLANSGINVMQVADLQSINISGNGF
Sequence of Glucocorticoid receptor (Homo sapiens) (P04150 whole entry, looked up, the tested form may be a part): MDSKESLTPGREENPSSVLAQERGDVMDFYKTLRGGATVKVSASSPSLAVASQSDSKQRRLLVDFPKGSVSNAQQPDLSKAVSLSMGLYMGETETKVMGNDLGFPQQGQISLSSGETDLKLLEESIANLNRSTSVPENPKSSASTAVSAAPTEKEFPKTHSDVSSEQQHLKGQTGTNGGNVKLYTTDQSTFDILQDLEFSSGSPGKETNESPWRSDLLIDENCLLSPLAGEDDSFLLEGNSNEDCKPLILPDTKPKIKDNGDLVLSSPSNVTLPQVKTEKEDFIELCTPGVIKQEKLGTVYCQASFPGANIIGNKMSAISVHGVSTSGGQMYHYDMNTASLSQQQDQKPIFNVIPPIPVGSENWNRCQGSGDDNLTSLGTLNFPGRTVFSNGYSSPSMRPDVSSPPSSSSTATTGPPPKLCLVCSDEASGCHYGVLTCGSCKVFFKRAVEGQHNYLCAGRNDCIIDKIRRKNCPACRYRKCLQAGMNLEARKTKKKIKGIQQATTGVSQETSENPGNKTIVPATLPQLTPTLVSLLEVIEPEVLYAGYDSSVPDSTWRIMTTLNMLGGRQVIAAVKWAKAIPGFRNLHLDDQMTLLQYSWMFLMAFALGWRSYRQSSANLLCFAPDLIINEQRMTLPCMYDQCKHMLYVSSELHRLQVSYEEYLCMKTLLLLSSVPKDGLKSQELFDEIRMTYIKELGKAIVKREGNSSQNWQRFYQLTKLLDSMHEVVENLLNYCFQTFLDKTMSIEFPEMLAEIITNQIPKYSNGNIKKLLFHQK
Sequence of Estrogen-related receptor gamma (Homo sapiens) (P62508 whole entry, looked up, the tested form may be a part): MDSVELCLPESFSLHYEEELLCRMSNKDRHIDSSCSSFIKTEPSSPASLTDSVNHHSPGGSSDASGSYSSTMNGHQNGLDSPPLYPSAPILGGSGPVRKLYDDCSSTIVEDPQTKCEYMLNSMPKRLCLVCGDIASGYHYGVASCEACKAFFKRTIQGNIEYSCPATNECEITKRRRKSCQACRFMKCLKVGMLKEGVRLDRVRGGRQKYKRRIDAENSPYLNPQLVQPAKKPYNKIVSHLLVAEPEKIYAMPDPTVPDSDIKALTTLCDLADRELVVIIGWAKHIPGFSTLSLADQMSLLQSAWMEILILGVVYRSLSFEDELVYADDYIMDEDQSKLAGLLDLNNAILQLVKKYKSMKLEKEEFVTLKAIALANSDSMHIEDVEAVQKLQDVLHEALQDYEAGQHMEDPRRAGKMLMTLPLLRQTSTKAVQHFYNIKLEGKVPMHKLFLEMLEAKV

Turning to `Nc1ccn([C@@H]2O[C@H](CO)[C@@H](O)C2O)c(=O)n1` (some centres not stated), the outcome in assay [1], in [2], in [3], in assay [4], in [5] and in assay [6] was inactive. The compound was classed as inactive in assay [7], in assay [8], in [9], in assay [10], in assay [11] and in assay [12]. Further, the result in [13], in [14] and in assay [15] was inactive.

Turning to `O=C(Nc1ccc(Cl)c(Cl)c1)c1cc(Cl)cc(Cl)c1O`, the concentration at half-maximal activity (AC50) is 1.49 µM (active) in assay [1]; 0.648 µM (active) in assay [2]; 0.903 µM (active) in assay [3]; 33.4 µM (active) in assay [8]; 2.27 µM (active) in assay [11]; 6.62 µM (active) in assay [18]. The concentration at half-maximal activity (AC50) in [13] is 1.72 µM (active). Further, the call in assay [4], in assay [6], in [16], in [7], in assay [9] and in [10] was inactive. In addition, the compound was classed as inactive in assay [17], in assay [19] and in [20].

As to `C=COC(=O)C(C)(C)CCCCCC`, in [1], the AC50 is 27.9 µM (active). Moreover, the call in assay [2], in assay [3], in assay [4], in [5], in assay [16] and in assay [7] was inactive. For the same compound, the compound was classed as inactive in assay [8], in assay [9], in assay [10], in [11], in [17] and in assay [13]. Further, in assay [20], the compound was classed as inactive.

`O=S(=O)(c1ccc(OCc2ccccc2)cc1)c1ccccc1O`: the AC50 in [1] was 7.94 µM (active); in assay [2] it was 0.156 µM (active); in assay [5] it was 30.6 µM (active); in assay [8], 54.4 µM (active); in [11] it was 8.61 µM (active); in assay [13], 31 µM (active). In addition, the outcome in [3], in assay [4], in assay [16], in assay [7], in assay [9] and in assay [10] was inactive. Moreover, the compound was classed as inactive in [18] and in assay [20].

Take `Cc1ccc2ccc3ccc(C)cc3c2c1`: the figures for the concentration at half-maximal activity (AC50) in assay [1] and in assay [18] were 8.1 µM (active) and 7.58 µM (active), respectively. The compound was classed as inactive in [2], in assay [3], in assay [4], in assay [5], in [7] and in assay [9]. In addition, the compound was classed as inactive in assay [10], in assay [11], in [17], in assay [13], in assay [14] and in assay [19]. Further, the result in assay [20] was inactive.

As for `COC(=O)CC(C(C)=O)C(=O)OC` (configuration not stated), the result in assay [1], in assay [2], in assay [3], in assay [4], in assay [5] and in assay [16] was inactive. Further, the outcome in assay [7], in assay [8], in assay [9], in assay [10], in assay [11] and in assay [18] was inactive. In addition, the compound was called inactive in assay [13] and in assay [14].

On to `NC(C(F)(F)F)C(F)(F)F`, for which the call in assay [1], in [2], in [3], in assay [4], in assay [5] and in assay [16] was inactive. In addition, the outcome in [7], in [8], in assay [9], in [10], in assay [11] and in assay [12] was inactive. In addition, the outcome in assay [13] was inactive.

`CC(=O)CC(C)C`: the compound was called inactive in assay [1], in assay [2], in assay [3], in [4], in assay [6] and in assay [16]. Also, the call in [7], in assay [8], in assay [9], in assay [10], in assay [11] and in assay [17] was inactive. Moreover, the call in assay [12], in assay [13], in assay [14] and in [15] was inactive.

Values taken from PubChem BioAssay (EPA / NIEHS).
